Screen size: about 5,500 compounds; about 2,000 (36%) were called active. Another 18% or so got no clear call; they are omitted. No stated cut-off is given here; in the data, active means normalized growth mostly below about 0.91 (no sharp cut-off); inconclusive means no clear call, values can overlap the other calls; inactive means mostly above about 0.92. This is one part of the list.
Test: chemical genetic growth profiling, strain panel (AID 1159580);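 further: tested at 20 µM; growth read once vehicle control cultures reached saturation at 30 °C; 1 = growth at the plate median or of vehicle wells; lower values mean less growth of the strain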
Details: S. cerevisiae deletion strains, growth OD

Measured: normalized growth

CCN1CN=C(SCc2ccc(Br)cc2)NC1
inactive: locus YAL013W, strain DEP1, hits give low values 1.01 | locus YBR229C, strain ROT2, hits give low values 1.01 | locus YCL061C, strain MRC1, hits give low values 1.02 | locus YDL101C, strain DUN1, hits give low values 0.998 | locus YDL134C, strain PPH21, hits give low values 1.01 | locus YDR150W, strain NUM1, hits give low values 0.995 | locus YEL061C, strain CIN8, hits give low values 1.01 | locus YGR078C, strain PAC10, hits give low values 0.998 | locus YHR030C, strain SLT2, hits give low values 0.902 | locus YHR087W, strain rtc3, hits give low values 0.999 | locus YJL187C, strain SWE1, hits give low values 1.01 | locus YJR043C, strain POL32, hits give low values 0.988 | locus YJR075W, strain HOC1, hits give low values 0.98 | locus YKL190W, strain CNB1, hits give low values 1.02 | locus YLR039C, strain RIC1, hits give low values 0.982 | locus YLR058C, strain SHM2 (second series), hits give low values 1.02 | locus YLR085C, strain ARP6, hits give low values 1.02 | locus YLR262C, strain YPT6, hits give low values 0.953 | locus YML094W, strain GIM5, hits give low values 0.996 | locus YMR219W, strain ESC1, hits give low values 0.999 | locus YMR263W, strain SAP30, hits give low values 1.01 | locus YMR307W, strain GAS1, hits give low values 1.17 | locus YNL153C, strain GIM3, hits give low values 0.986 | locus YNL298W, strain CLA4 (second series), hits give low values 0.984 | locus YNL322C, strain KRE1, hits give low values 1.01 | locus YNR030W, strain Alg12, hits give low values 0.999 | locus YPL055C, strain LGE1, hits give low values 1.06 | locus YPL241C, strain CIN2, hits give low values 0.995 | locus YPR135W, strain CTF4, hits give low values 0.98

Reference: PubChem BioAssay AID1159580 (chemical genetic matrix, 2015)
